The whole screen tested about 5,500 compounds, of which about 2,000 (36%) were called active. Roughly 18% stayed inconclusive and do not appear here. Rule as the data show it: active = normalized growth mostly below about 0.91 (no sharp cut-off); inconclusive = no clear call, values can overlap the other calls; inactive = mostly above about 0.92. Some of the results follow.
Test: chemical genetic growth profiling, strain panel (AID 1159580);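 also: tested at 20 µM; growth read once vehicle control cultures reached saturation at 30 °C; 1 = growth at the plate median or of vehicle wells; lower values mean less growth of the strain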
Conditions: growth OD

Measured: normalized growth

CC(=O)OCC(=O)[C@@]1(O)CCC2C3CC[C@@H]4C[C@H](OC(C)=O)CC[C@]4(C)C3C(=O)C[C@@]21C (some centres not stated)
inactive: S. cerevisiae deletion strains, locus YBR021W, strain FUR4, stronger effect = lower value 0.972 | S. cerevisiae deletion strains, locus YBR229C, strain ROT2, stronger effect = lower value 0.997 | S. cerevisiae deletion strains, locus YCL029C, strain bik1, stronger effect = lower value 1.03 | S. cerevisiae deletion strains, locus YDL035C, strain GPR1, stronger effect = lower value 0.989 | S. cerevisiae deletion strains, locus YDL074C, strain BRE1, stronger effect = lower value 0.993 | S. cerevisiae deletion strains, locus YDL101C, strain DUN1, stronger effect = lower value 1.01 | S. cerevisiae deletion strains, locus YDL185W, strain tfp1, stronger effect = lower value 1.02 | S. cerevisiae deletion strains, locus YDL192W, strain arf1, stronger effect = lower value 1.01 | S. cerevisiae deletion strains, locus YDR101C, strain arx1, stronger effect = lower value 1.01 | S. cerevisiae deletion strains, locus YDR150W, strain NUM1, stronger effect = lower value 0.994 | S. cerevisiae deletion strains, locus YDR162C, strain NBP2, stronger effect = lower value 0.987 | S. cerevisiae deletion strains, locus YDR318W, strain mcm21, stronger effect = lower value 1 | S. cerevisiae deletion strains, locus YDR388W, stronger effect = lower value 1.01 | S. cerevisiae deletion strains, locus YDR502C, strain sam2, stronger effect = lower value 1 | S. cerevisiae deletion strains, locus YEL061C, strain CIN8, stronger effect = lower value 0.971 | S. cerevisiae deletion strains, locus YER110C, stronger effect = lower value 1.01 | S. cerevisiae deletion strains, locus YER155C, strain BEM2, stronger effect = lower value 0.994 | S. cerevisiae deletion strains, locus YER167W, strain BCK2, stronger effect = lower value 0.961 | S. cerevisiae deletion strains, locus YGL078C, strain dbp3, stronger effect = lower value 1 | S. cerevisiae deletion strains, locus YGL086W, strain mad1, stronger effect = lower value 1.01 | S. cerevisiae deletion strains, locus YGL248W, strain PDE1, stronger effect = lower value 1.01 | S. cerevisiae deletion strains, locus YGR135W, strain pre9, stronger effect = lower value 1 | S. cerevisiae deletion strains, locus YGR252W, strain gcn5, stronger effect = lower value 0.991 | S. cerevisiae deletion strains, locus YHR030C, strain SLT2, stronger effect = lower value 1 | S. cerevisiae deletion strains, locus YHR079C, strain IRE1 (second series), stronger effect = lower value 1.01 | S. cerevisiae deletion strains, locus YHR094C, strain hxt1, stronger effect = lower value 1.01 | S. cerevisiae deletion strains, locus YHR129C, strain ARP1, stronger effect = lower value 0.996 | S. cerevisiae deletion strains, locus YHR200W, strain rpn10, stronger effect = lower value 1.02 | S. cerevisiae deletion strains, locus YIL066C, strain RNR3, stronger effect = lower value 1 | S. cerevisiae deletion strains, locus YIL073C, strain SPO22, stronger effect = lower value 1.05 | S. cerevisiae deletion strains, locus YIL125W, strain kgd1, stronger effect = lower value 1 | S. cerevisiae deletion strains, locus YIR030C, strain dcg1, stronger effect = lower value 0.999 | S. cerevisiae deletion strains, locus YJL095W, strain BCK1, stronger effect = lower value 1 | S. cerevisiae deletion strains, locus YJL134W, strain LCB3, stronger effect = lower value 1 | S. cerevisiae deletion strains, locus YJL168C, strain set2, stronger effect = lower value 1.01 | S. cerevisiae deletion strains, locus YJL187C, strain SWE1 (second series), stronger effect = lower value 0.999 | S. cerevisiae deletion strains, locus YJR043C, strain POL32, stronger effect = lower value 0.995 | S. cerevisiae deletion strains, locus YKL009W, strain mrt4, stronger effect = lower value 0.988 | S. cerevisiae deletion strains, locus YKL068W, stronger effect = lower value 1.01 | S. cerevisiae deletion strains, locus YKL085W, strain MDH1 (second series), stronger effect = lower value 1.01 | S. cerevisiae deletion strains, locus YKL085W, strain MDH1, stronger effect = lower value 1.01 | S. cerevisiae deletion strains, locus YKL190W, strain CNB1, stronger effect = lower value 0.997 | S. cerevisiae deletion strains, locus YKR001C, strain vps1, stronger effect = lower value 1.01 | S. cerevisiae deletion strains, locus YLR039C, strain RIC1, stronger effect = lower value 1.02 | S. cerevisiae deletion strains, locus YLR058C, strain SHM2, stronger effect = lower value 0.993 | S. cerevisiae deletion strains, locus YLR102C, strain apc9, stronger effect = lower value 1.01 | S. cerevisiae deletion strains, locus YLR262C, strain YPT6, stronger effect = lower value 1.03 | S. cerevisiae deletion strains, locus YLR268W, strain sec22, stronger effect = lower value 1.03 | S. cerevisiae deletion strains, locus YLR330W, strain CHS5, stronger effect = lower value 1 | S. cerevisiae deletion strains, locus YLR342W, strain FKS1 (second series), stronger effect = lower value 1.01 | S. cerevisiae deletion strains, locus YLR371W, strain rom2, stronger effect = lower value 1 | S. cerevisiae deletion strains, locus YLR418C, strain cdc73, stronger effect = lower value 1.01 | S. cerevisiae deletion strains, locus YML016C, strain PPZ1, stronger effect = lower value 1.01 | S. cerevisiae deletion strains, locus YML032C, strain rad52, stronger effect = lower value 1 | S. cerevisiae deletion strains, locus YML124C, strain tub3, stronger effect = lower value 1.01 | S. cerevisiae deletion strains, locus YMR078C, strain ctf18, stronger effect = lower value 1.02 | S. cerevisiae deletion strains, locus YMR223W, strain ubp8, stronger effect = lower value 1.02 | S. cerevisiae deletion strains, locus YMR263W, strain SAP30, stronger effect = lower value 0.995 | S. cerevisiae deletion strains, locus YMR307W, strain GAS1, stronger effect = lower value 0.99 | S. cerevisiae deletion strains, locus YNL067W, strain RPL9B, stronger effect = lower value 1 | S. cerevisiae deletion strains, locus YNL153C, strain GIM3, stronger effect = lower value 1 | S. cerevisiae deletion strains, locus YNL233W, strain BNI4, stronger effect = lower value 0.995 | S. cerevisiae deletion strains, locus YNL250W, strain rad50, stronger effect = lower value 1.02 | S. cerevisiae deletion strains, locus YNL271C, strain bni1, stronger effect = lower value 1.01 | S. cerevisiae deletion strains, locus YNL298W, strain CLA4, stronger effect = lower value 1.01 | S. cerevisiae deletion strains, locus YNL307C, strain MCK1, stronger effect = lower value 1.02 | S. cerevisiae deletion strains, locus YNL322C, strain KRE1, stronger effect = lower value 0.998 | S. cerevisiae deletion strains, locus YNR052C, strain pop2, stronger effect = lower value 1.01 | S. cerevisiae deletion strains, locus YOL012C, strain htz1 1 | S. cerevisiae deletion strains, locus YOL147C, strain pex11, stronger effect = lower value 1.01 | S. cerevisiae deletion strains, locus YOR061W, strain CKA2, stronger effect = lower value 1.01 | S. cerevisiae deletion strains, locus YOR069W, strain VPS5, stronger effect = lower value 0.996 | S. cerevisiae deletion strains, locus YOR136W, strain idh2, stronger effect = lower value 1.02 | S. cerevisiae deletion strains, locus YOR144C, strain elg1, stronger effect = lower value 1.02 | S. cerevisiae deletion strains, locus YOR184W, strain ser1, stronger effect = lower value 1.01 | S. cerevisiae deletion strains, locus YOR316C, strain cot1, stronger effect = lower value 1.01 | S. cerevisiae deletion strains, locus YPR119W, strain clb2, stronger effect = lower value 1 | S. cerevisiae deletion strains, locus YPR141C, strain kar3, stronger effect = lower value 1.02 | S. cerevisiae deletion strains, locus YPR163C, strain tif3, stronger effect = lower value 1.02 | S. cerevisiae deletion strains, locus YPR167C, strain met16, stronger effect = lower value 1.02 | S. cerevisiae deletion strains, strain wtn01, stronger effect = lower value 1.02 | S. cerevisiae strains, strain wild type, stronger effect = lower value 0.986
